Results filed as inconclusive are left out. Calls of active or inactive are those of the source. Calls come from the whole dose curve; as a rule, active = well fitted curve in the direction sought with a large enough effect in the repeat runs; inconclusive = weak or mixed curves; inactive = no such curve, though single readings can be large; an effect the other way counts as inactive or inconclusive.
Key:
[1] = qHTS RealTime-Glo MT Cell Viability Assay in HepG2 cells - 8 hour (AID 1224873); note: nearly all actives have a fitted effect of over 55% in size
Outline: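 HepG2 cells mixed with RealTime-Glo MT reagents (NanoLuc plus cell-permeant prosubstrate) were seeded at 600 cells/well, incubated 5 h at 37 C/5% CO2, then pinned with compounds in DMSO; nonlytic luminescence tracked viability during 40 h treatment.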

[2] = qHTS RealTime-Glo MT Cell Viability Assay in HEK293 cells - 40 hour (AID 1224874); conditions: RealTime-Glo luminescence; max response: hits give low values; note: nearly all actives have a fitted effect of over 50% in size
Outline: (§1)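 qHTS format; HEK293 cells with NanoLuc/prosubstrate reagent, 37 C/5% CO2 for 5 h pre-dosing; compounds 23 nL in DMSO; luminescence at each time point reflects viable cells.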

[3] = A CellTox Green Cytotoxicity Assay to monitor cytotoxicity in HEK293 cells - 24 hour (AID 1224875); note: series mostly up to about 77 µM; nearly all actives have a fitted effect of over 45% in size
Outline: (§2)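 Each value comes from one timepoint of a single continuous run in which HEK293 cells with CellTox Green were exposed to compound for up to 40 h at 37 C, dye fluorescence rising with cell death.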

[4] = A CellTox Green Cytotoxicity Assay to monitor cytotoxicity in HepG2 cells - 16 hour (AID 1224876); note: nearly all actives have a fitted effect of over 45% in size
Outline: (§3)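 Continuous culture of HepG2 cells with a membrane-impermeant DNA dye; rising fluorescence marks dead cells. Compound exposure lasted up to 40 h at 37 C, with reads every 8 h from 0 h.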

[5] = A CellTox Green Cytotoxicity Assay to monitor cytotoxicity in HepG2 cells - 24 hour (AID 1224878); note: nearly all actives have a fitted effect of over 45% in size
Outline: as §3

[6] = A CellTox Green Cytotoxicity Assay to monitor cytotoxicity in HepG2 cells - 40 hour (AID 1224879); note: nearly all actives have a fitted effect of over 40% in size
Outline: as §3

[7] = qHTS RealTime-Glo MT Cell Viability Assay in HEK293 cells - 0 hour (AID 1224880); note: top concentration of the series differs between compounds; nearly all actives have a fitted effect of over 45% in size
Outline: as §1

[8] = A CellTox Green Cytotoxicity Assay to monitor cytotoxicity in HEK293 cells - 32 hour (AID 1224881); note: nearly all actives have a fitted effect of over 40% in size
Outline: as §2

[9] = A CellTox Green Cytotoxicity Assay to monitor cytotoxicity in HepG2 cells - 0 hour (AID 1224882); note: nearly all actives have a fitted effect of over 35% in size
Outline: as §3

[10] = qHTS RealTime-Glo MT Cell Viability Assay in HepG2 cells - 32 hour (AID 1224877); note: nearly all actives have a fitted effect of over 55% in size
Outline: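 Cells + NanoLuc/prosubstrate dispensed (600 cells/well) → 5 h at 37 C/5% CO2 → compounds in DMSO transferred → 40 h incubation at 37 C, luminescence read at 0, 8, 16, 24, 32, 40 h.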
% is set by controls: 0 for no effect and ±100 for the full control effect.

CC(=O)CCCCn1c(=O)c2c(ncn2C)n(C)c1=O
inactive: outcome [1] | max response [2] -0.881% | outcome [3] | outcome [4] | outcome [5] | Potency [6] | Potency [7] | Potency [8] | outcome [9]

C=C1CC/C=C(\C)CC[C@@H]2[C@@H]1CC2(C)C
inactive: outcome [1] | max response [2] 2.22% | outcome [3] | outcome [4] | outcome [10] | Potency [6] | Potency [7] | Potency [8] | outcome [9]

O=C(NCC(O)CO)c1c(I)c(C(=O)NCC(O)CO)c(I)c(N(CCO)C(=O)CO)c1I (centres undefined)
inactive: outcome [1] | max response [2] 8.98% | outcome [3] | outcome [4] | outcome [5] | Potency [6] | Potency [7] | Potency [8] | outcome [9]

Cc1cc(Cl)c(C)cc1Cl
inactive: outcome [1] | max response [2] 6.26% | outcome [3] | outcome [4] | outcome [10] | Potency [6] | Potency [7] | Potency [8] | outcome [9]

CCOC(=O)c1ccc(OC(=O)CCCCCN=C(N)N)cc1
inactive: outcome [1] | max response [2] -15.8% | outcome [3] | outcome [4] | outcome [10] | Potency [6] | Potency [7] | Potency [8] | outcome [9]

O=C(O)c1cc(Cl)cc([N+](=O)[O-])c1Cl
inactive: outcome [1] | max response [2] 21% | outcome [3] | outcome [4] | outcome [5] | Potency [6] | Potency [7] | Potency [8]

CCC(C)(CCC(C)C)C(=O)O (centres undefined)
inactive: outcome [1] | max response [2] 2.99% | outcome [3] | outcome [4] | outcome [5] | Potency [6] | Potency [7] | Potency [8] | outcome [9]

C=C(C)C(=O)OCc1ccccc1
inactive: outcome [1] | max response [2] -7.63% | outcome [3] | outcome [4] | outcome [5] | Potency [6] | Potency [8] | outcome [9]

O=C(OCC(COC(=O)c1cccnc1)(COC(=O)c1cccnc1)COC(=O)c1cccnc1)c1cccnc1
inactive: outcome [1] | max response [2] 10.7% | outcome [3] | outcome [4] | outcome [10] | Potency [7] | Potency [8] | outcome [9]

C=CC(OCC)OCC
inactive: outcome [1] | max response [2] 8.05% | outcome [3] | outcome [4] | outcome [5] | Potency [6] | Potency [7] | Potency [8] | outcome [9]

CCN(C)C(=O)Oc1cccc([C@H](C)N(C)C)c1
inactive: outcome [1] | max response [2] 1.94% | outcome [3] | outcome [4] | outcome [5] | Potency [6] | Potency [7] | Potency [8] | outcome [9]

O=C(O)c1ccc(Cl)cc1Cl
inactive: outcome [1] | max response [2] 7.46% | outcome [3] | outcome [4] | outcome [10] | Potency [6] | Potency [7] | Potency [8] | outcome [9]

CCCC(=O)C(C)=O
inactive: outcome [1] | max response [2] -1.51% | outcome [3] | outcome [4] | outcome [10] | Potency [6] | Potency [7] | Potency [8] | outcome [9]

CCCCCCCCCCl
inactive: outcome [1] | max response [2] -0.474% | outcome [3] | outcome [4] | outcome [5] | Potency [6] | Potency [7] | Potency [8] | outcome [9]

ClCCCl
inactive: outcome [1] | max response [2] -0.252% | outcome [3] | outcome [4] | outcome [10] | Potency [7] | Potency [8] | outcome [9]

Cc1ccsc1/C=C/C1=NCCCN1C
inactive: outcome [1] | max response [2] 2.37% | outcome [3] | outcome [4] | outcome [10] | Potency [6] | Potency [7] | Potency [8] | outcome [9]

CCCN1C[C@H](CSC)C[C@@H]2c3cccc4[nH]cc(c34)C[C@H]21
inactive: outcome [1] | max response [2] -0.0801% | outcome [3] | outcome [4] | outcome [5] | Potency [6] | Potency [7] | Potency [8] | outcome [9]

OC[C@H](Cc1cccc(O)c1)[C@H](CO)Cc1cccc(O)c1
inactive: outcome [1] | max response [2] -10.5% | outcome [3] | outcome [4] | outcome [5] | Potency [6] | Potency [7] | Potency [8] | outcome [9]

CC(=O)c1ccc2c(c1)Cc1ccccc1-2
inactive: outcome [1] | max response [2] -0.213% | outcome [3] | outcome [4] | outcome [10] | Potency [6] | Potency [7] | Potency [8] | outcome [9]

Nc1ncnc(Nc2ccccc2)n1
inactive: outcome [1] | max response [2] 3.02% | outcome [3] | outcome [4] | outcome [5] | Potency [6] | Potency [7] | outcome [9]

C[Si](C)(C)C
inactive: outcome [1] | max response [2] 7.29% | outcome [3] | outcome [4] | outcome [10] | Potency [6] | Potency [7] | Potency [8] | outcome [9]

CN1C(C)(C)CCCC1(C)C
inactive: outcome [1] | max response [2] -1.11% | outcome [3] | outcome [4] | outcome [10] | Potency [6] | Potency [7] | Potency [8] | outcome [9]

BrCc1cccc(Oc2ccccc2)c1
inactive: outcome [1] | max response [2] -9.91% | outcome [3] | outcome [4] | outcome [10] | Potency [7] | Potency [8] | outcome [9]

N#Cc1ccc(C(=O)O)cc1
inactive: outcome [1] | max response [2] 3.59% | outcome [3] | outcome [4] | outcome [5] | Potency [6] | Potency [7] | Potency [8]

O=C(CS(=O)Cc1ccco1)NC/C=C\COc1cc(CN2CCCCC2)ccn1 (centres undefined)
inactive: outcome [1] | max response [2] -0.682% | outcome [3] | outcome [4] | outcome [10] | Potency [6] | Potency [7] | Potency [8] | outcome [9]

CC(C)(C)c1cc(CCC(=O)NN)cc(C(C)(C)C)c1O
inactive: outcome [1] | max response [2] -14% | outcome [3] | outcome [4] | outcome [10] | Potency [7] | Potency [8] | outcome [9]

C[C@H](CCC(=O)O)[C@H]1CC[C@H]2[C@@H]3C(=O)C[C@@H]4CC(=O)CC[C@]4(C)[C@H]3CC(=O)[C@]12C
inactive: outcome [1] | max response [2] 4.35% | outcome [3] | outcome [4] | outcome [5] | Potency [6] | Potency [7] | Potency [8] | outcome [9]

OCCCCC(O)CO (centres undefined)
inactive: outcome [1] | max response [2] 5.78% | outcome [3] | outcome [4] | outcome [5] | Potency [6] | Potency [7] | Potency [8] | outcome [9]

COc1ccc(OC)c(Cl)c1
inactive: outcome [1] | max response [2] 5.92% | outcome [3] | outcome [4] | outcome [10] | Potency [6] | Potency [7] | outcome [9]

COc1ccc(-c2cc(=O)c3c(O)cc(O[C@@H]4O[C@H](CO[C@@H]5O[C@@H](C)[C@H](O)[C@@H](O)[C@H]5O)[C@@H](O)[C@H](O)[C@H]4O)cc3o2)cc1O
inactive: outcome [1] | outcome [3] | outcome [4] | outcome [5] | Potency [7] | Potency [8] | outcome [9]

Reference: PubChem BioAssay (Tox21)
